These results are taken from PubChem BioAssay (Tox21).

Assay [1] is described as follows: qHTS assay to identify aromatase inhibitors - cell viability counter screen (AID 743084;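 further: cells stimulated with testosterone during compound exposure; nearly all actives have a fitted effect of over 55% in size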). (In general: qHTS replaces the single test concentration by a dilution series.)
In assay [2] the target is Aryl hydrocarbon receptor (Homo sapiens) (UniProt P35869). The assay is described as follows: qHTS assay to identify small molecule that activate the aryl hydrocarbon receptor (AhR) signaling pathway (AID 743085). Further: nearly all actives have a fitted effect of over 15% in size. Further: potency means the concentration at half of the fitted maximal effect.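 On activation: HG2L7.5c1 human HepG2 liver cells with stably integrated DRE-driven firefly reporter; series mostly up to about 70 µM.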 An outline of the steps: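 24 h compound exposure, 37C, HepG2-derived HG2L7.5c1 cells with DRE-responsive luciferase. Readouts: fluorescence viability, then luminescence at room temperature after 30 min.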
Aryl hydrocarbon receptor (Homo sapiens), sequence (P35869 whole entry, looked up): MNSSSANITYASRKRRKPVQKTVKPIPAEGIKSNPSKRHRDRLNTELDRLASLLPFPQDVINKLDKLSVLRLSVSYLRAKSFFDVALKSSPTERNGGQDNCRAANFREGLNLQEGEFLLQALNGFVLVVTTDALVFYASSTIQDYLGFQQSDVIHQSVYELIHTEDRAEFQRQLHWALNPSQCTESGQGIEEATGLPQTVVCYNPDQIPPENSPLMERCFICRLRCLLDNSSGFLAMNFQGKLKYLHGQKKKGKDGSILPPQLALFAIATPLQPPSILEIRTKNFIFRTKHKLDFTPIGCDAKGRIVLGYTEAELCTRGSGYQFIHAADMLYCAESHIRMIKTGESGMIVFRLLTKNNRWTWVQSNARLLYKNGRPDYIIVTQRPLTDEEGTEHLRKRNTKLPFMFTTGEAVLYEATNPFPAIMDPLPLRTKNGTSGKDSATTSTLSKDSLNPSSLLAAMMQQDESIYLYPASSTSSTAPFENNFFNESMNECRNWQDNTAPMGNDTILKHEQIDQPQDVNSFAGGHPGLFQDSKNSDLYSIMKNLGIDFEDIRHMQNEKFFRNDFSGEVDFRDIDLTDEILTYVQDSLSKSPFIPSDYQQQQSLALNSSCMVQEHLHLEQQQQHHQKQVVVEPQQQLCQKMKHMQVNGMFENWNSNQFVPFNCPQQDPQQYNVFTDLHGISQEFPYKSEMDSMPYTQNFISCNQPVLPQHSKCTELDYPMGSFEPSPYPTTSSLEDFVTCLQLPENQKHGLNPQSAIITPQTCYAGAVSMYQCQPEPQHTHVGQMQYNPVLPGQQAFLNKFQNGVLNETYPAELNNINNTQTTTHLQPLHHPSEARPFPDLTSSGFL

A short description of assay [3]: qHTS assay to identify small molecule that activate the aryl hydrocarbon receptor (AhR) signaling pathway - cell viability counter screen (AID 743086).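 Further: HepG2 liver cells carrying the AhR DRE luciferase reporter; series mostly up to about 70 µM; nearly all actives have a fitted effect of over 45% in size.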 In a few lines:
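HepG2-AhR-luc (HG2L7.5c1) cells, 4000/well, were preincubated 5 h at 37C, exposed to compound in qHTS format for 24 hr at 37C, then given CellTiter-Fluor for 30 min; viability was read as fluorescence in the reporter wells.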

Assay [4] in a line: qHTS assay to identify small molecule antagonists of the peroxisome proliferator-activated receptor gamma (PPARg) signaling pathway - cell viability counter screen (AID 743194). Further: nearly all actives have a fitted effect of over 55% in size. In a few lines: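 PPARg-UAS-bla HEK293H cells were plated, rested 5 h at 37 C, then treated with compounds plus rosiglitazone (50 nM final) for 17 h at 37 C; viability was then read by CellTiter-Glo luminescence after 30 min at room temperature.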

The nature of assay [5]: qHTS assay for small molecule agonists of the antioxidant response element (ARE) signaling pathway - cell viability counter screen (AID 743203; calls by dose curve; further: nearly all actives have a fitted effect of over 55% in size). In a few lines: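 Seeded at 2,000 cells/well, ARE-bla HepG2 cells were incubated 5 hrs before compound addition. After 16 hrs of treatment at 37C with 5% CO2, CellTiter-Glo reagent was added and luminescence read 30 min later.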

A short description of assay [6]: qHTS assay for small molecule activators of the heat shock response signaling pathway - cell viability counter screen (AID 743209). Further: nearly all actives have a fitted effect of over 50% in size. An outline of the steps: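 First, HSE-bla HeLa cells were seeded at 1500 cells/well and kept overnight at 37 C. Next, compounds were pinned in and incubated 5 h. After the FRET substrate step, CellTiter-Glo was added and luminescence read 30 min later.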

A short description of assay [7]: qHTS assay for small molecule activators of the heat shock response signaling pathway (AID 743210; active means well fitted activation curve with a large enough effect in the signal ratio in the repeat runs, with a control signal flat, not every such curve was filed as active; the % refers to the signal ratio;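 further: HeLa cells with beta-lactamase reporter driven by heat shock elements; series mostly up to about 63 µM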). An outline of the steps:
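Reporter gene assay: HeLa cells stably bearing an HSE-bla construct, compound treatment 5 h at 37 C, LiveBLAzer substrate 2.5 h at RT, fluorescence intensity.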

A short description of assay [8]: qHTS assay to identify small molecule agonists of the peroxisome proliferator-activated receptor delta (PPARd) signaling pathway - cell viability counter screen (AID 743211). Further: nearly all actives have a fitted effect of over 55% in size. An outline of the steps: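 Luminescent ATP viability assay (CellTiter-Glo, 30 min RT) in UAS-bla HEK293H cells carrying the PPAR delta reporter construct, 3000 cells/well, after a 17 h compound treatment at 37 C.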

Assay [9] in a line: qHTS assay to identify small molecule antagonists of the peroxisome proliferator-activated receptor delta (PPARd) signaling pathway - cell viability counter screen (AID 743213). Further: nearly all actives have a fitted effect of over 50% in size. An outline of the steps:
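HEK293H cells with the PPARd UAS-bla reporter, co-treated 17 h at 37 C with compounds and L165041 (300 nM final), were lysed with CellTiter-Glo. Luminescence indicated viable cell content.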

Assay [10] can be described thus: qHTS assay to identify small molecule agonists of the farnesoid-X-receptor (FXR) signaling pathway - cell viability counter screen (AID 743218). Further: nearly all actives have a fitted effect of over 45% in size. In a few lines: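 Cytotoxicity counter-screen run in parallel, same wells: FXR-UAS-bla HEK 293T cells dosed 16 h at 37 C, viability read by CellTiter-Glo luminescence after 30 min at room temperature.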
Assay [11] deals with Peroxisome proliferator-activated receptor delta (Homo sapiens) (UniProt Q03181). Kind of assay: qHTS assay to identify small molecule agonists of the peroxisome proliferator-activated receptor delta (PPARd) signaling pathway (AID 743212; calls by dose curve). An outline of the steps:
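A PPARd-bla HEK293H line with beta-lactamase under an Upstream Activator Sequence is treated with compounds at 37 C. Substrate loading for 2 h at room temperature precedes the fluorescence measurement.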

Assay [12] shares this target. Kind of assay: qHTS assay to identify small molecule antagonists of the peroxisome proliferator-activated receptor delta (PPARd) signaling pathway (AID 743215; active means well fitted inhibition curve with a large enough effect in the signal ratio in the repeat runs, not every such curve was filed as active; the % refers to the signal ratio;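 further: cells stimulated with agonist L165041 at 300 nM final during compound exposure; series mostly up to about 62 µM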). An outline of the steps: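 Inhibition of L165041-driven (300 nM final) PPARd signaling is scored in HEK293H UAS-bla cells. Exposure lasts 17 h at 37 C; beta-lactamase activity is then read by FRET substrate fluorescence after 2 h at room temperature.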

In assay [13] the target is Bile acid receptor (Homo sapiens) (UniProt Q96RI1). The assay is described as follows: qHTS assay to identify small molecule antagonists of the farnesoid-X-receptor (FXR) signaling pathway (AID 743217; active means well fitted inhibition curve with a large enough effect in the signal ratio in the repeat runs, not every such curve was filed as active; the % refers to the signal ratio). An outline of the steps: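 Antagonist mode against 50 uM (final) chenodeoxycholic acid stimulation in FXR-bla HEK 293T cells, 16 h at 37 °C. Inhibition detected as reduced beta-lactamase activity via LiveBLAzer B/G FRET fluorescence after 2 h at room temperature.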
Bile acid receptor (Homo sapiens), sequence (Q96RI1 whole entry, looked up): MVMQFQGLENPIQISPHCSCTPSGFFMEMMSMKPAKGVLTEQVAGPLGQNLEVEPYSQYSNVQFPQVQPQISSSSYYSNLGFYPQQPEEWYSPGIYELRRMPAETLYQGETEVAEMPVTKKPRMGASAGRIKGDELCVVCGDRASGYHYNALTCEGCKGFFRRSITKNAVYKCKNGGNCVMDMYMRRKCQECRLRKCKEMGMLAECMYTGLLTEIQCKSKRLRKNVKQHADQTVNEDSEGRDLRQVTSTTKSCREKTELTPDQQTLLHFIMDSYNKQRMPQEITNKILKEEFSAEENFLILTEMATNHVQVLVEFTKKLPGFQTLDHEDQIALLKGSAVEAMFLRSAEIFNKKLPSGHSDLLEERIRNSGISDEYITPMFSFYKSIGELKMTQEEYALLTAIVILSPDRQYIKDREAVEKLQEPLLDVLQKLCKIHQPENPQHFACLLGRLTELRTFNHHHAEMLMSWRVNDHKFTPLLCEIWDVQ

The target is the same in assay [14]. The assay is described as follows: qHTS assay to identify small molecule agonists of the farnesoid-X-receptor (FXR) signaling pathway (AID 743220; active means well fitted activation curve with a large enough effect in the signal ratio in the repeat runs, not every such curve was filed as active; the % refers to the signal ratio). An outline of the steps: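 Beta-lactamase reporter under UAS control in GeneBLAzer FXR HEK 293T cells (5000/well) measured with LiveBLAzer FRET substrate after 2 h at room temperature. Compound exposure lasted 16 h at 37C.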

Assay [15] has as its target Vitamin D3 receptor (Homo sapiens) (UniProt P11473). Kind of assay: qHTS assay to identify small molecule agonists of the vitamin D receptor (VDR) signaling pathway (AID 743222; calls by dose curve). An outline of the steps:
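Quantitative HTS agonist-mode screen: compounds in DMSO were pin-transferred onto VDR-bla cells and incubated 16 h at 37C, 5% CO2. Reporter activity was detected with LiveBLAzer B/G FRET substrate after 2 h at room temperature.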

For assay [16] the target is unchanged. Kind of assay: qHTS assay to identify small molecule antagonists of the vitamin D receptor (VDR) signaling pathway (AID 743223; active means well fitted inhibition curve with a large enough effect in the signal ratio in the repeat runs, not every such curve was filed as active; the % refers to the signal ratio). In a few lines: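 Agonist 1alpha,25-dihydroxyvitamin D3 (3 nM in well) was added with each compound to VDR-bla cells preincubated 4 h. Cells stood 16 h at 37C, then FRET substrate 2 h at room temperature; fluorescence intensity recorded.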

Assay [17] in a line: qHTS assay for small molecule agonists of the antioxidant response element (ARE) signaling pathway (AID 743202; active means well fitted activation curve with a large enough effect in the signal ratio in the repeat runs, not every such curve was filed as active; the % refers to the signal ratio). In a few lines:
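Compounds delivered in DMSO to ARE-bla HepG2 cells (2,000 cells/well, pre-incubated 5 h) and left 16 h at 37 C. LiveBLAzer B/G FRET substrate then added for 2 h at RT before fluorescence reading.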

The nature of assay [18]: qHTS assay to identify small molecule antagonists of the farnesoid-X-receptor (FXR) signaling pathway - cell viability counter screen (AID 743221; active means well fitted cell-killing curve with a large enough effect in the repeat runs, not every such curve was filed as active; further: nearly all actives have a fitted effect of over 50% in size). An outline of the steps: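 In GeneBLAzer FXR-UAS-bla HEK 293T cells stimulated with 50 uM chenodeoxycholic acid (final), compounds acted for 16 h at 37 C. Viability was assessed afterwards by CellTiter-Glo luminescence.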
Assay [19] addresses Peroxisome proliferator-activated receptor gamma (Homo sapiens) (UniProt P37231). Kind of assay: qHTS assay to identify small molecule agonists of the peroxisome proliferator-activated receptor gamma (PPARg) signaling pathway (AID 743094; active means well fitted activation curve with a large enough effect in the signal ratio in the repeat runs, not every such curve was filed as active; the % refers to the signal ratio). An outline of the steps:
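Quantitative HTS agonist mode: stable HEK293H line with UAS-beta-lactamase reporter under PPARg control, 17 h compound exposure at 37C, fluorescence after 1 h FRET substrate loading at room temperature.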

Molecules are shown by their SMILES. Records with an inconclusive call do not appear. Calls of active or inactive are those of the source. Unless noted, the call rests on the fitted dose curve; in most records, active means well fitted curve in the direction sought with a large enough effect in the repeat runs; inconclusive means weak or mixed curves; inactive means no such curve, though single readings can be large; an effect the other way counts as inactive or inconclusive.

Peroxisome proliferator-activated receptor delta (Homo sapiens), sequence (Q03181 whole entry, looked up): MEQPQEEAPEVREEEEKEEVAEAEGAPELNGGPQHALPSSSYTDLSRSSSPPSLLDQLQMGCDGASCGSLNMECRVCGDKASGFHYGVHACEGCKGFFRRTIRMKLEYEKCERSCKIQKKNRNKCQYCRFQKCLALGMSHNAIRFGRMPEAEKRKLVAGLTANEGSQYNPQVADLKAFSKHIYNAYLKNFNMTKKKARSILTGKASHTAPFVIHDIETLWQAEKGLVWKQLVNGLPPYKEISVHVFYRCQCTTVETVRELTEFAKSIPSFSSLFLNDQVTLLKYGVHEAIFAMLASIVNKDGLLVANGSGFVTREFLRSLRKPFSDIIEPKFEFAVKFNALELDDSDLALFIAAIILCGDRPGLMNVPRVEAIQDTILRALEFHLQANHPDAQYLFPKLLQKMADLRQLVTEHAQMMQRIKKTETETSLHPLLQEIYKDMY
Vitamin D3 receptor (Homo sapiens), sequence (P11473 whole entry, looked up): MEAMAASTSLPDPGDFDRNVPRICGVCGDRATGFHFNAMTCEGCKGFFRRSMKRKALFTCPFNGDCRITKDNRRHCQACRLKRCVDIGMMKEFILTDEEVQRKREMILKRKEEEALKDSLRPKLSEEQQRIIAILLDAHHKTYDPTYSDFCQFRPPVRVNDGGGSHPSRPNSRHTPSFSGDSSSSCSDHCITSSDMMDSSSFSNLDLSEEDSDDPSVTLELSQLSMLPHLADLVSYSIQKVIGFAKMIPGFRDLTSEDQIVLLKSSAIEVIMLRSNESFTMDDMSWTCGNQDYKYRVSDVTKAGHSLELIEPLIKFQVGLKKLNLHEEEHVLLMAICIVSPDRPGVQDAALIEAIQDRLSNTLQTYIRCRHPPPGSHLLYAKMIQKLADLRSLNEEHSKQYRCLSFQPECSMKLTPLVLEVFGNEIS
Peroxisome proliferator-activated receptor gamma (Homo sapiens), sequence (P37231 whole entry, looked up): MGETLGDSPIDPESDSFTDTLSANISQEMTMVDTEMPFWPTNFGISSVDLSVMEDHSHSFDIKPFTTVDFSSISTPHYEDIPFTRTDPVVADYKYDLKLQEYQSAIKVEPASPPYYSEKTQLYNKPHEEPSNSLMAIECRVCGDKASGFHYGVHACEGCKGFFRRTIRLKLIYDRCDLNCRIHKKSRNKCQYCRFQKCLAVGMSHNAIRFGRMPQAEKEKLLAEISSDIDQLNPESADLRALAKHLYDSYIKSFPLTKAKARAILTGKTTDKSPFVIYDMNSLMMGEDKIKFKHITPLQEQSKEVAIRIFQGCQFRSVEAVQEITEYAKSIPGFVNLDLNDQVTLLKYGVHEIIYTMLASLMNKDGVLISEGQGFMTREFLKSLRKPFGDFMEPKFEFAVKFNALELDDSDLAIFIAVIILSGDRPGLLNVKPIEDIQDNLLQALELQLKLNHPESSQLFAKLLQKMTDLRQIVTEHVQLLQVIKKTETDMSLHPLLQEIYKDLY

On to `O=C(NC1CCN(CCc2c[nH]c3ccccc23)CC1)c1ccccc1`, for which the Potency result in [1], in assay [3], in assay [4], in [5], in assay [8] and in assay [9] was “inactive” each time. Also, in assay [10], the Potency entry is “inactive”. For the same molecule, the Potency in assay [2] was 29.8 µM (active). For the same molecule, the result in assay [6] and in assay [7] was inactive.

Consider `O=c1[nH][nH]c2ccccc12`, for which the Potency entry in assay [1], in assay [3], in assay [4], in assay [5], in assay [8] and in assay [11] was “inactive” throughout. The Potency result in assay [9] and in assay [10] was “inactive” each time. Also, the Potency in assay [2] is 62.3 µM (active). Moreover, the molecule was classed as inactive in assay [6], in assay [7], in assay [12], in assay [13], in [14] and in [15]. Also, the molecule was classed as inactive in [16].

Regarding `Oc1ccc(CCNCCCCCCNCCc2ccccc2)cc1O`, the Potency entry in [1], in assay [2], in assay [3], in assay [4], in [17] and in [5] was “inactive” in each case. Further, the Potency entry in assay [9], in [10] and in [18] was “inactive” each time. For the same molecule, the molecule was classed as inactive in assay [6], in assay [12], in assay [13], in [14] and in assay [16].

For the molecule `CCC1=C(C)CN(C(=O)NCCc2ccc(S(=O)(=O)NC(=O)NC3CCC(C)CC3)cc2)C1=O` (stereo not given), the Potency entry in [1], in [2], in assay [3], in assay [4], in assay [5] and in assay [8] was “inactive” each time. Also, the Potency entry in [11], in [9], in assay [10] and in assay [18] was “inactive” each time. Besides, the call in assay [6], in [7], in assay [12], in assay [15] and in [16] was inactive.

In the case of `CS(C)=O`, the Potency result in [1], in [2], in [3], in assay [19], in assay [4] and in [5] was “inactive” throughout. Besides, the Potency entry in assay [8], in [9], in assay [10] and in [18] was “inactive” throughout. Moreover, the molecule was called inactive in assay [6], in [12], in assay [13], in [14] and in [15].

Turning to `COC(=O)/C=C/C(C)=C\C=C\C(C)=C\C=C\C=C(C)\C=C\C=C(C)\C=C\C(=O)O`, the Potency entry in [1], in [2], in [3], in assay [19], in [4] and in assay [5] was “inactive” in each case. For the same molecule, the Potency entry in assay [8], in assay [11], in [9], in assay [10] and in assay [18] was “inactive” in each case. The molecule was called inactive in assay [6], in assay [7], in [13], in assay [14], in assay [15] and in [16].

Regarding `CCOC(C)OCC`, the Potency result in [1], in assay [2], in assay [3], in [4], in assay [5] and in assay [8] was “inactive” each time. Also, the Potency result in assay [9], in assay [10] and in [18] was “inactive” in each case. In addition, the result in [6], in [15] and in assay [16] was inactive.

In the case of `Clc1nc2ccccc2nc1Cl`, the Potency entry in [1], in [2], in assay [3], in [4], in assay [17] and in assay [5] was “inactive” each time. The Potency entry in assay [8], in [9] and in assay [10] was “inactive” in each case. Moreover, the molecule was classed as inactive in assay [6], in assay [12], in [15] and in assay [16].

On to `C[C@]12CCC(=O)C=C1[C@@H]1C[C@@H]1[C@H]1[C@@H]3[C@@H]4C[C@@H]4[C@@]4(CCC(=O)O4)[C@@]3(C)CC[C@@H]12`, for which the Potency result in [1], in assay [2], in assay [3], in assay [4], in assay [5] and in [8] was “inactive” each time. For the same molecule, the Potency result in [9] and in [10] was “inactive” in each case. Besides, the molecule was classed as inactive in assay [6], in assay [7] and in [16].

For `Cc1cc(C)n(CO)n1`, the Potency result in assay [1], in assay [2], in assay [3], in assay [19], in assay [4] and in assay [5] was “inactive” throughout. Further, the Potency result in assay [8], in [11], in assay [9], in [10] and in assay [18] was “inactive” each time. Further, the result in assay [6], in [7], in assay [12], in assay [13], in assay [14] and in assay [15] was inactive.

`CCCCCCCCC(=O)OCC(C)OC(=O)CCCCCCCC` (stereo not given): the Potency result in assay [1], in assay [2], in [3], in [19], in [4] and in [17] was “inactive” in each case. The Potency result in assay [5], in assay [8], in [9], in assay [10] and in assay [18] was “inactive” each time. The molecule was called inactive in assay [6], in assay [12], in [15] and in [16].

As for `CCCCCCCCCCCCSCCOCCO`, the Potency entry in assay [1], in [2], in assay [3], in assay [19], in assay [5] and in [8] was “inactive” throughout. Also, the Potency result in assay [10] and in assay [18] was “inactive” in each case. Besides, the molecule was classed as inactive in [6], in [7], in assay [13] and in [14].

`O=C(O)c1cccc(C(=O)O)c1C(=O)O`: the Potency entry in assay [1], in assay [2], in [3], in assay [19], in assay [4] and in assay [5] was “inactive” each time. Further, the Potency result in [8], in [10] and in [18] was “inactive” in each case. In addition, the call in assay [7] and in [15] was inactive.

Turning to `CC1(C)[C@@H]2CC[C@]3(C2)[C@@H]1C(=O)CCC3(C)C`, the Potency result in assay [1], in assay [2], in [3], in [4], in [17] and in assay [5] was “inactive” in each case. Besides, the Potency entry in assay [11], in assay [9], in assay [10] and in assay [18] was “inactive” throughout. In addition, the molecule was called inactive in [6], in assay [7], in [12], in assay [13], in [14] and in assay [15]. Moreover, in assay [16], the molecule was called inactive.
